# Measurements as given in paper PMC11208138.
# Key:
# Assay in all cases: cross-link between two proteins; cross-linking mass spectrometry
# [1] = target: Heterogeneous nuclear ribonucleoproteins C1/C2 (UniProt P07910)
# NHP2-like protein 1 = NHP2-like protein 1 (UniProt P55769)
# [2] = target: Ubiquitin carboxyl-terminal hydrolase 39 (UniProt Q53GS9)
# [3] = target: Serine/arginine-rich splicing factor 1 (UniProt Q07955)
# Serine/arginine-rich splicing factor 1, sequence (Q07955 whole entry): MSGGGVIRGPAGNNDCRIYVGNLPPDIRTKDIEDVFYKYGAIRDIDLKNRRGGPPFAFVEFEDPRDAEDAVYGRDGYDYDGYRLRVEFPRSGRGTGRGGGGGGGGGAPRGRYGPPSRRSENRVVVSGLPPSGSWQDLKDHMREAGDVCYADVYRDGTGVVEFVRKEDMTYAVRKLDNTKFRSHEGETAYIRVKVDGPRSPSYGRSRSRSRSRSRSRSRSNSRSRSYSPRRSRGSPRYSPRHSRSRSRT
# NHP2-like protein 1, sequence (P55769 whole entry): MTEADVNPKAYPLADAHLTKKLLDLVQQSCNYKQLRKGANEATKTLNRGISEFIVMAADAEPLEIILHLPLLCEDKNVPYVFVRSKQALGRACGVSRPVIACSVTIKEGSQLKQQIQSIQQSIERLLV
# Ubiquitin carboxyl-terminal hydrolase 39, sequence (Q53GS9 whole entry): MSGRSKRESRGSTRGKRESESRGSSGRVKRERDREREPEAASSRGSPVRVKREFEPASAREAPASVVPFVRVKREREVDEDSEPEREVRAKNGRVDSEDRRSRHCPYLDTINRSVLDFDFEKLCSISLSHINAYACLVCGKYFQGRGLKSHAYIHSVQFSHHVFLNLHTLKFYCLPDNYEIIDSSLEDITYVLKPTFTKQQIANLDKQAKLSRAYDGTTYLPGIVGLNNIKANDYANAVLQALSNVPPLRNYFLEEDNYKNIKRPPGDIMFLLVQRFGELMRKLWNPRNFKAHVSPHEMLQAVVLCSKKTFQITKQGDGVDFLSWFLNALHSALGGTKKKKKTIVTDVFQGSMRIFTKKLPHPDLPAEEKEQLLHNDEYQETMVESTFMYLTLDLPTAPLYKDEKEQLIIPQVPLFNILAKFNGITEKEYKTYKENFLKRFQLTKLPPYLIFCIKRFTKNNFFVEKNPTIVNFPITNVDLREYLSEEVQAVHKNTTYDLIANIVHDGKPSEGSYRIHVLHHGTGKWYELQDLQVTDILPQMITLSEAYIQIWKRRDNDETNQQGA
# Heterogeneous nuclear ribonucleoproteins C1/C2, sequence (P07910 whole entry): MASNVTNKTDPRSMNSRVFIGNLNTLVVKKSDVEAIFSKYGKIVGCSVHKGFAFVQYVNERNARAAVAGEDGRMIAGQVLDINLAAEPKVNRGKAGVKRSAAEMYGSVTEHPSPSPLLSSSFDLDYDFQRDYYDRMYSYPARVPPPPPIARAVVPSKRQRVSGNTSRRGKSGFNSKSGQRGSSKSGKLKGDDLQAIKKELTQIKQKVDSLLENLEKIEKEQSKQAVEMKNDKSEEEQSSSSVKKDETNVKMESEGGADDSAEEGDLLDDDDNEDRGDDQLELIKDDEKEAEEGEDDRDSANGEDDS
substance,measurement,setting,value
"Survival of motor neuron-related-splicing factor 30, O75940",listed as a hit,[1],yes
"Pre-mRNA-processing factor 6, O94906",listed as a hit,NHP2-like protein 1,yes
same,listed as a hit,[2],yes
"Probable ATP-dependent RNA helicase DDX5, P17844",listed as a hit,[3],yes
